Data taken from the supplement of paper PMC6555819.

System: VDR:RXRa (NR concentration 270 nM, RXRa partner concentration 90 nM)
Test: PBM binding z-score (relative to random genomic background probes); higher = stronger binding; sequences stand for … in GC…GCGATTGACAGCGTAGAATGAAGG
Description: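 Protein-binding microarray (Agilent 4x180K custom design, double-stranded 60-nt probes: 5' GC cap, 34-nt variable region, 24-nt constant primer region; full probe sequence given). Purified or IVT nuclear receptor:RXRα heterodimers (3:1 NR:RXRα, mostly 270:90 nM) or homodimers were incubated for 1 h in PBS with 2% milk and no ligand, then detected with Alexa488 antibodies. Fluorescence from o1-orientation probes (~5 replicates averaged) was converted to z-scores against 500 random hg19 background probes. Variable regions are seed direct-repeat (DR0–DR5) sites, all their single-nucleotide variants and half-site ablations.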

Going from CCCGCTAGGTCAATGGTCAGCTAAAGCAGCTCGC to TCTAGCAGGCCAGAGGGTGACTCAAGAGGTACGG, the PBM binding z-score falls from 1.02 to -0.421.

First: GATACAGGGTCAGATAGAGGCCAGAGTATGGAAA
Second: TATACACGGTCAAAGGCCAGAGTACGAATGTCGA
The PBM binding z-score of the first is higher: 3.49 for the first, 0.598 for the second.

Compared with CCTTACGGGTCACTGACAGGTTATATCATTTGGA, TCTATTAGTTGCTTAGGGCAACCGAAACAGCGGA is lower in PBM binding z-score: 3.81 for the first, 0.49 for the second.

Compared with ATCTCTAGGTATAGTTCAGTGAAAGATCGATAGA, ACTTACGGGTCAACGAGGTTATAACACGCGTATA is higher in PBM binding z-score: 1.04 for the first, 7.9 for the second.

Compared with CTTCCAAGGTCAGCAGGTCAGTGAAAGCGACGTG, CCTACTGGGCCAAAAAGGTCATTAATGCCGATAA is higher in PBM binding z-score: 4.03 for the first, 4.53 for the second.

Going from ATATTTAGGTTATCGGGTCATTCAGTTTGCGCAT to CGTCCAAGGTCATAGGAGGTTAGTGAAGACAGAT, the PBM binding z-score falls from 5.35 to 5.

First: AGTATTAGTTGACTTAGGGCAACCGATACGACGC
Second: CCTAGTTGGTCAGTAGGTCACACACCGGATATGA
The PBM binding z-score of the first is lower: 0.573 for the first, 1.91 for the second.

Going from TTTTGTAGATCAAGCAGGTTAAGAAAGCCTGAGT to CCTGCTAGGTCAATGGTCAGCTATAGCAGCTCGC, the PBM binding z-score rises from 0.649 to 0.921.

Going from TCATATAGGTAAAAGGCGAAAGTCGGTGTGGTAA to CAAACTAGGTCAAAGGGCAAAGTCGAGCCAACCA, the PBM binding z-score rises from 0.679 to 3.83.

Going from CCTATTAGTTGAACATAAGGGCAACCGAAGCTCG to CCGACTCGGGCATAAGGTTACCATAAGCCAGCCC, the PBM binding z-score falls from 0.603 to -0.121.

Compared with ACTATTAGTTGACTTAGGGCAATCGATACGACGC, ATCTCTAGGCAACCAAGTTCAGTGAATGCCGAAC is higher in PBM binding z-score: 0.462 for the first, 2.1 for the second.

Going from ATCGAAAGGTCGCCGAGGTGAGTATACACCGTTT to ATATGTAGGTTATCAGGTCATTCAGTTTGCGCAT, the PBM binding z-score falls from 5.39 to 4.71.

First: ACTATTAGTTTAGACGAGGGCAACCGATAGGTTG
Second: CGAACTAGGTCTAGGACAGTGAATCTCCGCACGC
The PBM binding z-score of the first is higher: 0.8 for the first, -0.692 for the second.

Going from TCTCGGAGGACACGAAGGTGAGAGCTTTCCAGAG to AGAATGAGGTTAAGATCAGGGGAACAGAATACAT, the PBM binding z-score rises from -0.377 to 1.33.

Compared with TCAGACAGGTAAAGGTAACTCAGGTACGCAGTCG, TGAATGAGGATAAAGATCAGGGAACGTGGCGTCG is lower in PBM binding z-score: 1.44 for the first, -0.375 for the second.

Compared with CGTACTAGGTCATTGACAGGACAGTGAATAGTAA, TCGAGCAGGTTAGGGGCATTCAGAATGGCGTCGA is lower in PBM binding z-score: 2.09 for the first, 0.187 for the second.

Compared with ACTAGCGGGCCAAGGGTCACTCAAGATTAGTCCG, TCTCGGAGGACACGAAGGTCAGAGCGTTCCAGAG is lower in PBM binding z-score: 2.66 for the first, 2.42 for the second.

Going from CAAACTAGGTCAAAGGTTAAAGTCGAGCCAACCA to TCTTGTAGATCACCAGGAGGTTAAGAAAGATCGA, the PBM binding z-score falls from 4.87 to 0.799.

Compared with CAAACTGGGTCAAAGGTCAAAGTCGAGCCAACCA, CATAAAGGGTCAGCTAGGCCAGAGTAGGGACGGC is lower in PBM binding z-score: 6.65 for the first, 4.05 for the second.

Going from CCTAGGAGGCCAATCTGGGTCACTCAAGGCTTGA to CCTTACGGGTCAAGGTTATAGAACGGGTGGTACG, the PBM binding z-score rises from 1.21 to 3.42.
